Hits are enriched below; roughly 3.7% of the tested compounds scored in any of these assays.
p53 reactivation: qHTS assay for re-activators of p53 using a Luc reporter; H1299 p53-A138V BP100-luciferase reporter, luminescence, 24 h; Potency, µM (top dose mostly 92.2 µM), most hits filed as activators; hit rate 0.063% among 320,000; further: nearly all actives have a fitted effect of over 45% in size
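p53-null H1299 cells stably carrying temperature-sensitive p53-A138V and a BP100-luciferase reporter were pinned with compounds (4-point, 1:5 series) and held 24 hrs at 37 deg C. Luminescence was read 10 min after detection reagent.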
miR-21 reporter: qHTS Assay for Modulators of miRNAs and/orActivators of miR-21 | HeLa miR-21 FLuc reporter, luciferase, 48 h | Potency, µM (doses to about 38.3 µM), hits mostly activators | 340,000 tested, under 10 active;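 further: miR-21 action dims this reporter so a rising signal means less miR-21 action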
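Using DMEM plus 10% FBS, HeLa miR-21-FLuc cells are incubated with test compounds (final up to about 40uM) for 48 hours; firefly luciferase signal is then imaged following reagent-mediated lysis.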
A549 tox: Nrf2 qHTS screen for inhibitors: counterscreen for cytotoxicity; hit rate 0.16% among 390,000; AID 504648, 2011; Potency, µM (series often up to 46 µM), usual class: inhibitors; A549 ARE-Fluc cells, CellTiter-Fluor viability, 18-24 h
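A549 ARE_Fluc cells in 5% FBS OPTI-MEM were exposed to compounds in concentration-response for 18-24 h at 37 deg C. Viability was read by CellTiter-Fluor fluorescence (Ex 405/Em 525) after 30 min, before the luciferase read.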
Nrf2 block: Nrf2 qHTS screen for inhibitors | hit rate 2.1% among 360,000 | Potency, µM (series often up to 46 µM), most hits filed as inhibitors | A549 ARE-Fluc reporter, luciferase luminescence, 18-24 h; further: nearly all actives have a fitted effect of over 60% in size
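Two sequential reads on A549 ARE_Fluc cells exposed to compound for 18-24 h: a CellTiter-Fluor fluorescence read for viability, then a luciferase luminescence read for Nrf2/ARE activity.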
Nrf2 ARE act: qHTS of Nrf2 Activators | hit rate 0.31% among 410,000 | Potency, µM (series often up to 46.1 µM), hits mostly activators | AID 624171, 2012 | AREc32 ARE-luciferase reporter (MCF7-derived line), luminescence, 24 h; further: nearly all actives have a fitted effect of over 65% in size
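ARE-driven firefly luciferase activity in AREc32 cells measured after a 24 hr compound exposure at 37 deg C, using Steady-Glo reagent and a 30 min room-temperature hold.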
ClpP mod: qHTS Assay for Activators of ClpP; ATP-dependent Clp protease proteolytic subunit (Bacillus subtilis (strain 168)), P80244; purified B. subtilis ClpP, FRET peptide cleavage, 20 min; Potency, µM (series often up to 57.5 µM); hit rate 1.9% among 340,000; AID 651965, 2013; active means well fitted falling curve with a large enough effect; inconclusive means small, poorly fitted or top-dose-only effect; inactive means no such curve, though single readings can be large or run the other way; further: the source files actives as falling curves though it sought activators and does not explain the sign; nearly all actives have a fitted effect of over 65% in size
Target sequence (P80244 whole entry, looked up): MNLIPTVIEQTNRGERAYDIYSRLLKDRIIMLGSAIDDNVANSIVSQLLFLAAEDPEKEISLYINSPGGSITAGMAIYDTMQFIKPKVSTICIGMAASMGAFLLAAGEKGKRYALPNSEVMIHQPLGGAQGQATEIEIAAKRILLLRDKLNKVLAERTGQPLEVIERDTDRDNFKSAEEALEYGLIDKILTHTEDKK
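ClpP 10 microg/mL final, pH 8 Tris/KCl buffer with BSA, glycerol, Tween-20; compound pinned in; FRET-FV substrate; RT 20 min; Ex320/Em430; ΔFRET vs ADEP 5.8 microM, DMSO, no enzyme.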
Numbers stand for hits. Unless noted, the call rests on the fitted dose curve; in most records, active means well fitted curve in the direction sought with a large enough effect; inconclusive means small, poorly fitted or top-dose-only effect, or another doubt; inactive means no such curve, though single readings can be large; an effect the other way counts as inactive or inconclusive.

For Cn1cc(CCNC(=O)CC2C(=O)NCCN2Cc2cccc(Oc3ccccc3)c2)cn1 (stereo not given) the results were p53 reactivation inactive, miR-21 reporter inactive, A549 tox inactive, Nrf2 block 15µM, Nrf2 ARE act inactive and ClpP mod inactive.
For CC1(C)c2ssc(=S)c2-c2ccccc2N1C(=O)CSC1=NCCS1 the results were p53 reactivation inactive, miR-21 reporter inactive, A549 tox inactive, Nrf2 block 15µM, Nrf2 ARE act inactive and ClpP mod inactive.
For COc1cc2c(NC3CCN(C)CC3)nc(N3CCCN(C)CC3)nc2cc1OCCCCCCN(C)C the results were ClpP mod inactive.
CCc1ccc(S(=O)(=O)c2cn(Cc3ccccc3)c3cc(N4CCCC4)c(F)cc3c2=O)cc1 was read as miR-21 reporter inactive, A549 tox inactive, Nrf2 block inactive, Nrf2 ARE act inactive and ClpP mod 2.8µM.
For CSC1=C(C#N)C(C)C2=C(CC(C)(C)CC2=O)N1 (stereo not given) the results were p53 reactivation inactive, miR-21 reporter inactive, A549 tox inactive, Nrf2 ARE act inactive and ClpP mod inactive.
CC(C)c1ccc(NC(=O)CN2C(=O)c3ccccc3S2(=O)=O)cc1 was read as p53 reactivation inactive, miR-21 reporter inactive, A549 tox inactive, Nrf2 block inactive and Nrf2 ARE act inactive.
For CC(=O)c1c(C)[nH]c(C(=O)OCC(=O)Nc2ccc(C)cc2[N+](=O)[O-])c1C the results were p53 reactivation inactive, miR-21 reporter inactive, A549 tox inactive, Nrf2 block 5.8µM, Nrf2 ARE act inactive and ClpP mod inactive.
For CCN1C(=O)C(Cc2nc3ccccc3c(=O)n2-c2ccccc2)c2cc(Br)ccc21 (stereo not given) the results were miR-21 reporter inactive, A549 tox inactive, Nrf2 block inconclusive, Nrf2 ARE act inactive and ClpP mod inactive.
Cc1[nH]c2ccc(C(=O)NCCc3ccccc3Cl)cc2c1C was read as miR-21 reporter inactive, A549 tox inactive, Nrf2 block inconclusive, Nrf2 ARE act inactive and ClpP mod inactive.
Screening CCOC(=O)c1sc2c(c1C)C(c1cccs1)C1=C(CCCC1=O)N2 (stereo not given) returned p53 reactivation inactive, miR-21 reporter inactive, A549 tox inactive, Nrf2 block inconclusive, Nrf2 ARE act inactive and ClpP mod 4.5µM.
`CC1CCCC(NC(=O)COC(=O)CCC(=O)c2ccc(F)cc2)C1C` (stereo not given) gave p53 reactivation inactive, A549 tox inactive, Nrf2 block inactive, Nrf2 ARE act inactive and ClpP mod 2.5µM.
`Cn1c(=O)n(C)c2cc([N+](=O)[O-])c(N3CCN(S(=O)(=O)c4ccc5ccccc5c4)CC3)cc21` gave p53 reactivation inactive, miR-21 reporter inactive, A549 tox inactive, Nrf2 block 5.8µM, Nrf2 ARE act inactive and ClpP mod inactive.
CC(C)(C)OC(=O)CNC(=O)c1[nH]cnc1C(=O)NCCCCCNC(=O)OC(C)(C)C was read as miR-21 reporter inconclusive, A549 tox inactive, Nrf2 block 26µM, Nrf2 ARE act inactive and ClpP mod inactive.
Cc1cccc(-n2ncc3c(NNC(=O)c4ccccc4Cl)ncnc32)c1 was read as miR-21 reporter inactive, A549 tox inactive, Nrf2 ARE act inactive and ClpP mod inactive.
`COc1cc(OC)c2ccc(=O)oc2c1C(CCN1CCCC1)c1ccc2c(c1)OCO2` (stereo not given) gave p53 reactivation inactive, miR-21 reporter inactive, A549 tox 18µM, Nrf2 block inactive, Nrf2 ARE act inactive and ClpP mod inactive.
`C/C(=N\NC(=O)CSCc1ccccc1Br)c1cccc([N+](=O)[O-])c1` gave p53 reactivation inactive, miR-21 reporter inactive, A549 tox inactive, Nrf2 block inconclusive, Nrf2 ARE act inactive and ClpP mod inactive.
For COc1ccccc1S(=O)(=O)N1CCn2cccc2C1C (stereo not given) the results were p53 reactivation inactive, A549 tox inactive, Nrf2 block inactive, Nrf2 ARE act inactive and ClpP mod 28µM.
`N#Cc1nc(-c2ccccc2Cl)oc1N1CCOCC1` gave p53 reactivation inactive, miR-21 reporter inactive, A549 tox inactive, Nrf2 block inactive, Nrf2 ARE act inactive and ClpP mod 8.9µM.
`CCOc1ccc(NC(=O)c2sc(-n3nc(C)c(CCC(C)C)c3C)nc2C)cc1` gave miR-21 reporter inactive, A549 tox inactive, Nrf2 block inactive, Nrf2 ARE act inactive and ClpP mod inactive.
CSc1ccc(CNC(=O)C2CCC(=O)N(Cc3cccc(F)c3)C2)cc1 (stereo not given) was read as p53 reactivation inactive, miR-21 reporter inactive, A549 tox inactive, Nrf2 block inactive, Nrf2 ARE act inactive and ClpP mod inactive.
`Cc1ccc(OCC(=O)N/N=C/c2ccc([N+](=O)[O-])o2)cc1` gave p53 reactivation inactive, miR-21 reporter inactive, A549 tox inactive, Nrf2 block 21µM, Nrf2 ARE act inactive and ClpP mod inactive.
Screening Cc1ccc(-c2csc(NC(=O)c3cccc(C)c3)c2C(=O)O)cc1 returned A549 tox inactive, Nrf2 block 7.3µM, Nrf2 ARE act inactive and ClpP mod inactive.
Screening COc1ccc(N2CCN(C(=O)Cn3c(-c4cccs4)cc4ccccc43)CC2)cc1 returned miR-21 reporter inactive, A549 tox inactive, Nrf2 block inactive, Nrf2 ARE act inactive and ClpP mod 31.6µM.
CCc1nnc(SCC(=O)N(CC)c2ccccc2)c2cc3oc(C)cc3n12 was read as miR-21 reporter inactive, A549 tox inactive, Nrf2 block inactive, Nrf2 ARE act 5.6µM and ClpP mod inactive.
For O=C(c1ccc2c(c1)N(Cc1ccc(F)cc1)C(=O)c1ccccc1S2(=O)=O)N1CCCCCC1 the results were miR-21 reporter inactive, A549 tox inactive, Nrf2 block inactive, Nrf2 ARE act inactive and ClpP mod inactive.
`N=C1CCCN1CC(=O)c1ccc(Cl)cc1` gave p53 reactivation inconclusive, miR-21 reporter inactive, A549 tox inactive, Nrf2 block inactive, Nrf2 ARE act inactive and ClpP mod inactive.
`CCOC(=O)C1=C(C)NC2=C(C(=O)CC(C)(C)C2)C1c1cccc(C)n1` (stereo not given) gave p53 reactivation inactive, miR-21 reporter inactive, A549 tox inactive, Nrf2 block inactive, Nrf2 ARE act inactive and ClpP mod 31.6µM.

Screens: PubChem, National Center for Advancing Translational Sciences (NCATS)
